Results reported in PubChem BioAssay AID623870 (Broad Institute, 2012).
Screen size: about 390,000 compounds; about 2,600 (0.67%) were called active. The sample holds actives, similar compounds and a random draw of the others, so the mix is not that of the screen. Unmarked numbers belong to inactive results.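 How the source made its calls: active means mean inhibition of replicates at least 50% and at least half of replicates each reaching 50%; inconclusive means half or more replicates reach 50% but mean below 50%; inactive means the rest.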

Biological target: Transforming acidic coiled-coil-containing protein 3 (Homo sapiens) (UniProt Q9Y6A5)
Test: inhibitors of ARNT PAS-B binding to TACC3 – biochemical, AlphaScreen, single concentration, primary screen (AID 623870);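 further: 0% = complete ARNT plus TACC3 wells and 100% = ARNT alone without TACC3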
Conditions: AlphaScreen His-ARNT PAS-B/GST-TACC3 binding, luminescence; at 9.99 µM; hits give high values; TACC3 fragment carries E629A point mutation

**Q.** CCCC(=O)Nc1ccc2c(c1)OC[C@H](C)N(CCC)C[C@@H](C)[C@@H](OC)CN(C)C2=O was tested. Which inhibition did it give?
**A.** 1.16%

**Q.** With C[C@@H]1CN([C@@H](C)CO)C(=O)c2cccc(NS(=O)(=O)c3cn(C)cn3)c2O[C@H]1CN(C)Cc1ccc(Cl)c(Cl)c1 as the compound, how does the inhibition read?
**A.** 4.82%

**Q.** Which inhibition does the source give for CO[C@@H]1CN(C)C(=O)c2cc(NS(=O)(=O)Cc3ccccc3)ccc2OC[C@H](C)NC[C@H]1C here?
**A.** 1.43%

**Q.** OC[C@H]1[C@@H](c2ccc(C#CC3(O)CCCC3)cc2)[C@H]2CN(Cc3cncnc3)CCCCN21 was tested. Which inhibition did it give?
**A.** 0.497%

**Q.** Which inhibition does the source give for CC(C)NC(=O)N(C)C[C@H]1OCCCC[C@H](C)Oc2ccc(NC(=O)CCCN(C)C)cc2C(=O)N([C@@H](C)CO)C[C@H]1C here?
**A.** -0.512%

**Q.** For C[C@@H]1CN([C@@H](C)CO)C(=O)c2cc(NC(=O)CCCN(C)C)ccc2O[C@@H](C)CCCCO[C@H]1CN(C)C(=O)Nc1cccc2ccccc12, which inhibition is on record?
**A.** 39.5% (active)

**Q.** How did the inhibition turn out when CCN(C(=O)Cc1nc(N)n[nH]1)C1(C(=O)Nc2ccccc2)CCCCC1 was run?
**A.** 73.1% (active)

**Q.** Which inhibition does the source give for C[C@@H]1CN([C@H](C)CO)C(=O)c2cc(NC(=O)Nc3ccccc3)ccc2O[C@@H](C)CCCCO[C@@H]1CN(C)S(=O)(=O)c1ccc(F)cc1 here?
**A.** -3.52%

**Q.** O=C(CSc1ccc(-c2ccccn2)nn1)Nc1ccccc1 was tested. Which inhibition did it give?
**A.** 58.5% (active)

**Q.** Which inhibition does the source give for CCCNC(=O)N(C)C[C@H]1Oc2ncc(-c3cccc(C#N)c3)cc2C(=O)N([C@@H](C)CO)C[C@@H]1C here?
**A.** -5.02%

**Q.** For Fc1ccc(-c2ccc(CNCc3ccccn3)o2)cc1Cl, which inhibition is on record?
**A.** 59.1% (active)

**Q.** How did the inhibition turn out when O=C(NCCCn1ccnc1)c1cc2c(s1)CCCC2 was run?
**A.** 49.3% (active)

**Q.** How did the inhibition turn out when CC(C)CC#Cc1cnc2c(c1)C(=O)N([C@H](C)CO)C[C@H](C)[C@H](CN(C)C(=O)Nc1ccccc1F)O2 was run?
**A.** -1.64%

**Q.** For CC(C)C#Cc1cnc2c(c1)C(=O)N([C@H](C)CO)C[C@H](C)[C@@H](CN(C)C(=O)Nc1cc(F)ccc1F)O2, which inhibition is on record?
**A.** 2.21%

**Q.** With Cc1c(NC(=O)CN2C(=O)C(=O)N(Cc3ccccc3)C2=O)c(=O)n(-c2ccccc2)n1C as the compound, how does the inhibition read?
**A.** 0.167%

**Q.** With C[C@H](CO)N1C[C@H](C)[C@@H](CN(C)Cc2ccc(Cl)c(Cl)c2)Oc2c(NC(=O)Nc3ccccc3)cccc2C1=O as the compound, how does the inhibition read?
**A.** 6.91%

**Q.** C[C@H](CO)N1C[C@H](C)[C@@H](CN(C)C(=O)C2CCCCC2)Oc2cc(C3=CCCC3)ccc2S1(=O)=O was tested. Which inhibition did it give?
**A.** 5.91%

**Q.** With CCn1cc(/C=C2/SC(=S)NC2=O)c(C)n1 as the compound, how does the inhibition read?
**A.** 23.8% (active)

**Q.** For O=C(NCCCn1ccnc1)C(=O)NCC1OCCN1S(=O)(=O)c1cc(F)ccc1F (configuration not stated), which inhibition is on record?
**A.** 60.2% (active)

**Q.** O=C(C[C@@H]1CC[C@@H]2[C@H](COC[C@@H](O)CN2Cc2ccccc2)O1)NCCc1ccccc1 was tested. Which inhibition did it give?
**A.** 0.273%

**Q.** How did the inhibition turn out when CCCc1[nH]nc2c1C(c1ccc(Br)s1)C(C#N)=C(N)O2 (configuration not stated) was run?
**A.** 3.43%

**Q.** Which inhibition does the source give for O=C(COc1cccnc1[N+](=O)[O-])Nc1ccc(Cl)cc1F here?
**A.** -2.26%

**Q.** With COc1ccccc1C(=O)Oc1ccc(N2C(=O)CCC2=O)cc1 as the compound, how does the inhibition read?
**A.** -4.25%

**Q.** Which inhibition does the source give for C[C@H]1CN([C@@H](C)CO)C(=O)c2cc(C#Cc3ccccc3F)cnc2O[C@H]1CN(C)C here?
**A.** -2.77%

**Q.** With Cc1ccccc1OCCC(=O)Nc1c(C)n(C)n(-c2ccccc2)c1=O as the compound, how does the inhibition read?
**A.** 5.66%

**Q.** C[C@H](CO)N1C[C@H](C)[C@H](CN(C)C(=O)NC2CCCCC2)Oc2c(NC(=O)C3CC3)cccc2C1=O was tested. Which inhibition did it give?
**A.** -12.2%

**Q.** COC(=O)[C@@H]1CCCN1C(=O)c1cc(COc2cccc3cccnc23)on1 was tested. Which inhibition did it give?
**A.** 6.38%

**Q.** For Cc1ccccc1CSc1nnc(-c2cccnc2)n1N, which inhibition is on record?
**A.** -2.01%

**Q.** CN1CCN(C(=O)c2cc3c(c(-c4cccc(-c5ccc(C(=O)N(C)C)cc5)c4)n2)[C@@H](CCO)N([S@](=O)C(C)(C)C)C3)CC1 was tested. Which inhibition did it give?
**A.** -5.08%

**Q.** How did the inhibition turn out when c1ccc(-c2cn3c(n2)CCc2ccc4cccnc4c2-3)cc1 was run?
**A.** 64.1% (active)

**Q.** With COc1ccccc1S(=O)(=O)N[C@@H]1C=C[C@H](CC(=O)N2CCOCC2)O[C@@H]1CO as the compound, how does the inhibition read?
**A.** -20.1%

**Q.** O=C(NCCN1C(=O)C2C3C=CC(C3)C2C1=O)Nc1ccccn1 (configuration not stated) was tested. Which inhibition did it give?
**A.** 0.008%

**Q.** Which inhibition does the source give for C[C@H]1CN([C@@H](C)CO)C(=O)c2c(c3ccccc3n2C)-c2ccccc2CO[C@H]1CN(C)S(=O)(=O)c1ccc(C#N)cc1 here?
**A.** 11.3%

**Q.** Which inhibition does the source give for Cc1ccccc1N1CCN(C(=O)c2cccnc2)CC1 here?
**A.** -7.09%

**Q.** With CC(C)NC(=O)Nc1ccc2c(c1)C(=O)N([C@H](C)CO)C[C@H](C)[C@@H](CN(C)S(=O)(=O)c1ccc(F)cc1)OCCCC[C@H](C)O2 as the compound, how does the inhibition read?
**A.** -7.08%

**Q.** How did the inhibition turn out when CCC(=O)N(C)C[C@H]1Oc2cc(C#CCOC)ccc2S(=O)(=O)N([C@H](C)CO)C[C@H]1C was run?
**A.** 1.93%

**Q.** For COc1ccc(S(=O)(=O)N(C)C[C@H]2OCCCC[C@@H](C)Oc3ccc(NC(=O)CCC(F)(F)F)cc3C(=O)N([C@@H](C)CO)C[C@H]2C)cc1, which inhibition is on record?
**A.** -1.27%

**Q.** Which inhibition does the source give for COc1ccc(S(=O)(=O)N(C)C[C@@H]2Oc3ncc(C#Cc4ccc(F)cc4)cc3C(=O)N([C@H](C)CO)C[C@@H]2C)cc1 here?
**A.** -1.03%

**Q.** CCOc1cc(CNCc2ccccn2)ccc1OCC(=O)NC(C)(C)C was tested. Which inhibition did it give?
**A.** 36.2%

**Q.** With CN1c2ccc(-c3cccc(C#N)c3)cc2[C@H]2[C@H](CCN2S(=O)(=O)c2cccc(F)c2)[C@@H]1CO as the compound, how does the inhibition read?
**A.** -10.1%

**Q.** With COc1ccc(-c2ccc3c(c2)[C@H]2[C@H](CCN2C(=O)c2ccc4c(c2)OCO4)[C@@H](CO)N3)cc1 as the compound, how does the inhibition read?
**A.** 2.52%

**Q.** Which inhibition does the source give for Cc1cc(C)nc(N2C(=O)CC(Cc3ccccc3)C2=O)n1 (configuration not stated) here?
**A.** -0.771%

**Q.** With O=C(N[C@@H]1CC[C@H](CCn2cc(-c3ccccc3)nn2)O[C@H]1CO)c1cnccn1 as the compound, how does the inhibition read?
**A.** 4.06%

**Q.** With O=C1O[C@@H](c2ccccc2)[C@@H](c2ccccc2)N2[C@@H](c3ccccc3OCCO)[C@]3(C(=O)Nc4ccccc43)[C@@H](C(=O)N3CCCCCCC3)[C@H]12 as the compound, how does the inhibition read?
**A.** 29.4%

**Q.** For COc1ccc(NC(=O)N2C[C@H](O)COC[C@H]3O[C@@H](CC(=O)N4CCN(C)CC4)CC[C@@H]32)cc1, which inhibition is on record?
**A.** 0.747%

**Q.** Which inhibition does the source give for CC=Cc1ccc2n(c1=O)C[C@H]1[C@H](CO)[C@@H](C(=O)NC3CCCC3)N(Cc3ccncc3)[C@@H]21 (mixture of isomers) here?
**A.** 7.61%

**Q.** For C[C@@H]1CN([C@H](C)CO)C(=O)c2cc(NC(=O)Cc3cn(C)c4ccccc34)ccc2O[C@@H]1CN(C)S(=O)(=O)c1cccs1, which inhibition is on record?
**A.** -11.1%
